From PubChem BioAssay
HCV inh: inhibitors of hepatitis C virus infection. 340,000 compounds, 3.4% hits. Huh7.5.1 HCVcc-Cre infection, luciferase reporter, 44 h. AID 651820. Potency, µM (top dose mostly 41.8 µM), for the others: top-dose activity change, negative = inhibition, most hits filed as inhibitors; note: potency is the fitted concentration of half-maximal effect
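Cells (1,000/well) were plated 4 h before compound, then infected with HCVcc-Cre virus (~0.5 moi). After 44 h further culture, infection was read as luciferase luminescence following a 15 min substrate incubation at room temperature.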
HCMV antiviral: human cytomegalovirus inhibition | activity change, negative = inhibition, % at 57.5 µM | HFF cells, HCMV-luciferase reporter, 72 h; active compounds read low | 410,000 compounds, 4.5% hits; in the data active = activity change below about -60%; inconclusive = no clear call, values can overlap the other calls; inactive = above about -39%
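Cell-based, HFFs, 1000 cells/well, 16 h 37C; cpds in DMSO + HCMV-luc, MOI 1 PFU/cell; 72 h 37C; OneGlo luminescence after 5 min RT; norm. to buffer vs Salinomycin 10uM.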
FMDV antiviral: antivirals against foot and mouth disease virus | FMDV antiviral cell-based qHTS | Potency, µM (top dose mostly 57.9 µM), inactives show at the highest dose activity change, negative = inhibition, actives largely listed as inhibitors | 410,000 compounds, 1.2% hits | AID 1159524; calls by dose curve; tested in HEK293T cells; note: read-out not given here; potency is the fitted concentration of half-maximal effect; nearly all actives have a fitted effect of over 45% in size
Giardia FBPA inh: blocks Giardia fructose-bisphosphate aldolase activity; A8B2U2; purified Giardia FBPA; Potency, µM (highest dose often 59.6 µM), without a hit: top-dose activity, negative = inhibition, most hits filed as inhibitors; 290,000 compounds, 0.71% hits; AID 2451; note: potency is the fitted concentration of half-maximal effect; nearly all actives have a fitted effect of over 55% in size
Target sequence (A8B2U2 whole entry, looked up): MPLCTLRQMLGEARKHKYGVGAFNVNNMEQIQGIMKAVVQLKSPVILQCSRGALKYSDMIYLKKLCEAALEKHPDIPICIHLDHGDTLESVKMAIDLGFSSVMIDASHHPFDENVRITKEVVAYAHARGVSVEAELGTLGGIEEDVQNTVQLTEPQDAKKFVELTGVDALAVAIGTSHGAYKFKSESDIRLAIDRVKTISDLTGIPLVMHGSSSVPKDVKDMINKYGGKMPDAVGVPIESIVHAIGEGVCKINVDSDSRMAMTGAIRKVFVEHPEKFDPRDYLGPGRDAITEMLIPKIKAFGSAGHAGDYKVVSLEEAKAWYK
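40 nM FBPA preincubated 10 min at RT with compound (up to 57.5 uM final), then substrate plus GAPDH/TPI/NAD/arsenate coupling and diaphorase/resazurin added. Fluorescence read after 20 min at RT, 525/598 nm.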
Marburg entry inh: blocks Marburg virus binding to or entry into cells. Potency, µM (doses to about 37.8 µM), inactives show top-dose activity change, negative = inhibition, hits mostly inhibitors. 300,000 compounds, 1.8% hits. AID 540276. Marburg virus pseudotyped entry inhibition, cell reporter; calls by dose curve; tested in HEK293 cells; note: potency is the fitted concentration of half-maximal effect
LASV entry inh: Lassa virus entry inhibition; Lassa virus pseudotype entry inhibition, cell reporter; 300,000 compounds, 1.2% hits; Potency, µM (doses to about 37.9 µM), inactives show at the highest dose activity change, negative = inhibition, hits mostly inhibitors; calls by dose curve; tested in HEK293 cells; note: potency is the fitted concentration of half-maximal effect; nearly all actives have a fitted effect of over 50% in size
* = called active by the depositor; [ ] = another dose, or the depositor's remark. An excerpt weighted towards active compounds, which were near 8.3% of everything screened. Unless noted, calls come from the whole dose curve; as a rule, active = well fitted curve in the direction sought with a large enough effect; inconclusive = small, poorly fitted or top-dose-only effect, or another doubt; inactive = no such curve, though single readings can be large; an effect the other way counts as inactive or inconclusive. % is set by controls: 0 for no effect and ±100 for the full control effect.

CC(C)[C@@H]1CC[C@H](C)C[C@H]1OP(N)(=O)c1ccccc1 (stereo partly specified) was read as Marburg entry inh -2.5%.
For Fc1ccc(C(c2ccc(F)cc2)N2CCN(C/C=C\c3ccccc3)CC2)cc1 the results were FMDV antiviral inconclusive, Giardia FBPA inh -13.9% and Marburg entry inh inconclusive.
Screening O=C(CCNNC(=O)c1ccncc1)NCc1ccccc1 returned HCV inh 13.8%[8.37 µM], HCMV antiviral -103.1*, FMDV antiviral -24.5%, Giardia FBPA inh 0.2%, Marburg entry inh inconclusive and LASV entry inh inconclusive.
Cc1c2ccccc2nc2ccccc12 was read as HCV inh -7.0%, HCMV antiviral -8.9, FMDV antiviral 4.3%, Marburg entry inh -4.2% and LASV entry inh 17.5%.
For CC(C)C[C@H](NC(=O)[C@H](Cc1ccccc1)NC(=O)c1cnccn1)B(O)O the results were HCMV antiviral -98.7*.
`CCc1cccc(C)c1NC(=O)COC(=O)c1cc([N+](=O)[O-])ccc1N1CCOCC1` gave HCV inh 10µM*, HCMV antiviral -12.4, FMDV antiviral -20.6%, Marburg entry inh inconclusive and LASV entry inh -17.9%.
`CC(=O)N1CCC2(CC1)OC(=O)C(C)=C2C(=O)Nc1ccccc1C(F)(F)F` gave HCMV antiviral 0.0, FMDV antiviral -4.9% and LASV entry inh inconclusive.
COc1ccc(S(=O)(=O)Nc2ccc3c(c2)OCO3)cc1OC was read as HCV inh 4.3%, HCMV antiviral 36.5, FMDV antiviral 97.9%, Giardia FBPA inh -4.1%, Marburg entry inh -17.5% and LASV entry inh 4.9%.
CCOP(=O)(OCC)c1c2c(cc3ccc(Cl)cc13)CCC2 was read as HCMV antiviral -10.3.
C[C@H]1[C@@H](NS(=O)(=O)c2cn(C)cn2)CC[C@@]23CCCN2C(=O)CCC[C@@H]13 was read as HCMV antiviral -101.7*.
Screening O=C(Nc1ccc(Oc2ccccc2)cc1)c1ccc(F)c(S(=O)(=O)N2CCN(c3ccccc3F)CC2)c1 returned HCMV antiviral -78.7*, FMDV antiviral inconclusive and LASV entry inh inconclusive.
For COC(=O)Cn1c(=NC(=O)c2ccc(S(=O)(=O)N3CCc4ccccc4C3)cc2)sc2cc(OC)ccc21 the results were HCV inh -4.8%, HCMV antiviral -19.3, FMDV antiviral -10.4%, Giardia FBPA inh -0.5%, Marburg entry inh 2.2% and LASV entry inh -8.9%.
`Cc1cc(C)c(C#N)c(Oc2ccc(O)cc2)n1` gave HCV inh inconclusive, HCMV antiviral -6.7, FMDV antiviral -16.7% and Giardia FBPA inh -2.0%.
Screening C=CCn1c(C)cc(C(=O)CN2C(=O)c3ccccc3S2(=O)=O)c1C returned HCV inh 19.2%, FMDV antiviral 39.8µM*, Marburg entry inh inconclusive and LASV entry inh inconclusive.
For CCC(=O)OCOc1ccc(/C=C2/CCC(CN(C)C)C2=O)cc1 (stereo unspecified) the results were HCV inh inconclusive, HCMV antiviral inconclusive, FMDV antiviral 31.6µM*, Marburg entry inh inconclusive and LASV entry inh inconclusive.
Screening CCN(CCCCCN(C)C)Cc1cc2ccccc2o1 returned HCV inh inconclusive, HCMV antiviral -23.3, FMDV antiviral -0.2%, Giardia FBPA inh -5.7%, Marburg entry inh 10.3µM* and LASV entry inh inconclusive.
For CCOC(=O)c1ccc(NC(=O)CNC(=O)c2ccccc2)cc1 the results were HCV inh 17.9%, HCMV antiviral 24.8, FMDV antiviral 21.6%, Giardia FBPA inh 5.0%, Marburg entry inh 7.0% and LASV entry inh inconclusive.
Screening CC1CCN(C(=O)c2ccc(S(=O)(=O)Cc3ccccc3F)c([N+](=O)[O-])c2)CC1 returned HCV inh inconclusive, HCMV antiviral -75.7*, FMDV antiviral 20µM*, Giardia FBPA inh 2.6%, Marburg entry inh inconclusive and LASV entry inh inconclusive.
